Assay [1] in a line: optical density shifts of acrAB sulA E. coli – strain DRC41, OD650, 48 h, E. coli filamentation inducer project, primary screen (AID 1152).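 Also: E. coli MC1000 strain DRC41 lacking acrAB efflux pump and sulA.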 Particulars: higher = more signal, called active from +8 up or from −8 down.
Assay [2] is described as follows: probe aLefty1 binding on compound microarray – biochemical, small-molecule microarray, 635/667 nm fluorescence, primary screen (AID 1153).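 Also: score merges spot fluorescence with signal-to-noise ratio from the scanned slide images.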 As to conditions: higher = more signal.
Assay [3] can be described thus: plasmodial surface anion channel blockers, osmotic lysis – cell-based, P. falciparum Indochina, OD700, 1 h, primary screen (AID 1154). Particulars: P. falciparum Indochina infected RBC osmotic lysis, higher = more signal, called active from +8 up or from −8 down.
The nature of assay [4]: plasmodial surface anion channel blockers, osmotic lysis – cell-based, P. falciparum Indochina, OD700, 2 h, primary screen (AID 1155).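 Also: lysis reports solute entry through the parasite surface anion channel PSAC.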 Particulars: P. falciparum Indochina infected erythrocytes, higher = more signal, called active from +8 up or from −8 down.
Assay [5] is described as follows: changes in parasitized red cell lysis, either direction – P. falciparum Indochina, OD700, 3 h, PSAC antagonist project, primary screen (AID 1156). As to conditions: P. falciparum-infected erythrocytes, osmotic lysis, higher = more signal, called active from +8 up or from −8 down.
The nature of assay [6]: plasmodial surface anion channel blockers, osmotic lysis – cell-based, P. falciparum Indochina, OD700, 18 h, primary screen (AID 1157). Particulars: P. falciparum Indochina infected erythrocytes, osmotic lysis OD700, 18 h; higher = more signal, called active from +8 up or from −8 down.
A short description of assay [7]: S6 kinase pathway phospho-S6 level changes – cell-based, A549, cytoblot, luminescence, serum-stimulated, primary screen (AID 1158).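 Also: serum-stimulated A549 lung adenocarcinoma cells; signal is phosphorylated S6 detected by cytoblot immunostaining with HRP secondary.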 As to conditions: 5 h, higher = more signal.
In assay [8] the target is NADPH oxidase 2 (Homo sapiens) (UniProt P04839). The assay is described as follows: compounds shifting NOX2 Amplex Red fluorescence – cell-based, HEK293-NOX2, PMA-stimulated, NOX inhibitor project, primary screen (AID 1159). Also: test concentration not given here. As to conditions: 45 min, higher = more signal, called active from +8 up or from −8 down.
NADPH oxidase 2 (Homo sapiens), sequence (P04839 whole entry, looked up): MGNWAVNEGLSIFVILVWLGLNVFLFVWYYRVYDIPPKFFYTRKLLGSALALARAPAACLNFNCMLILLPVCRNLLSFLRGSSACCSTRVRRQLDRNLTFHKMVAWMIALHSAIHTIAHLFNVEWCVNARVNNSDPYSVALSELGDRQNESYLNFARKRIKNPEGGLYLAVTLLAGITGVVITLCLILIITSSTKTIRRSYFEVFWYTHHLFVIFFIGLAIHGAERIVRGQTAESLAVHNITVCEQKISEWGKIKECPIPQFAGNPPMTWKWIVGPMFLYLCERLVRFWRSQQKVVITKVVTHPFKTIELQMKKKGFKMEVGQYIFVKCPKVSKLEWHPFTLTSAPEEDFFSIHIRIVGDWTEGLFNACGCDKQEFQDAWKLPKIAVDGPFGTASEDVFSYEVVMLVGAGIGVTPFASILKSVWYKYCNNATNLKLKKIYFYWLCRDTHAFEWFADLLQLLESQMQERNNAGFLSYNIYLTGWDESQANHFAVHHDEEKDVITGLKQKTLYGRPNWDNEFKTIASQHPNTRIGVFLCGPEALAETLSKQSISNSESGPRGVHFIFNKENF
Assay [9] addresses NADPH oxidase 4 (Homo sapiens) (UniProt Q9NPH5). The assay is described as follows: compounds shifting NOX4 Amplex Red fluorescence – cell-based, HEK293-NOX4, tetracycline-induced, NOX inhibitor project, primary screen (AID 1160). Particulars: HEK293-NOX4, Amplex Red H2O2 fluorescence, 45 min; higher = more signal, called active from +8 up or from −8 down.
Assay [10] has as its target NADPH oxidase 5 (Homo sapiens) (UniProt Q96PH1). Put plainly: compounds shifting NOX5 Amplex Red fluorescence – cell-based, HEK293-NOX5, NOX inhibitor project, primary screen (AID 1161). As to conditions: HEK293-NOX5, ionomycin, 45 min, higher = more signal.
Assay [11] is described as follows: compound effects on lung adenocarcinoma cell viability – A549, calcein-AM fluorescence, 48 h, basal, profiling panel (AID 1162). Also: test concentration not given here. As to conditions: higher = more signal.
A short description of assay [12]: compound effects on differentiated 3T3-L1 adipocyte viability – cell-based, 3T3-L1 adipocytes, calcein-AM fluorescence, 48 h, basal, profiling panel (AID 1163). Also: test concentration not given here. As to conditions: 3T3-L1 adipocytes viability, higher = more signal.
Assay [13] can be described thus: compound effects on hepatocellular carcinoma cell viability – HepG2, calcein-AM fluorescence, 48 h, basal, profiling panel (AID 1164). Also: test concentration not given here. Particulars: higher = more signal.
The nature of assay [14]: compound effects on multiple myeloma cell viability – MM1S, calcein-AM fluorescence, 48 h, basal, profiling panel (AID 1165).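 Also: viability of MM1S multiple myeloma cells under basal unstimulated conditions; test concentration not given here.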 Particulars: higher = more signal.
Assay [15] can be described thus: calcein-AM signal in unstimulated myeloma cells – cell-based, calcein-AM fluorescence, 48 h, PK04 Diversity Set, profiling panel (AID 1166).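 Also: cells grown under basal conditions without added stimulus; test concentration not given here.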 Particulars: RPMI8226 myeloma viability, higher = more signal.
The nature of assay [16]: JC-1 mitochondrial signal, unstimulated HepG2 cells – cell-based, JC-1 fluorescence, 24 h, 100 nL compound, profiling panel (AID 1167). Also: test concentration not given here. As to conditions: HepG2 mitochondrial potential, higher = more signal.
Assay [17] in a line: JC-1 mitochondrial signal, unstimulated adipocytes – cell-based, JC-1 fluorescence, 3T3-L1 adipocytes, 24 h, 100 nL compound, profiling panel (AID 1168). Also: test concentration not given here. Particulars: JC-1 mitochondrial fluorescence, higher = more signal, called active from +8 up or from −8 down.
Assay [18] is described as follows: JC-1 mitochondrial signal, unstimulated myeloma cells – cell-based, JC-1 fluorescence, RPMI8226, 24 h, 100 nL compound, profiling panel (AID 1169). Also: test concentration not given here. As to conditions: JC-1 mitochondrial potential fluorescence, higher = more signal.
A short description of assay [19]: JC-1 mitochondrial signal, unstimulated MM1S myeloma – cell-based, JC-1 fluorescence, 24 h, 100 nL compound, profiling panel (AID 1170). Also: test concentration not given here. As to conditions: MM1S mitochondrial potential, higher = more signal.
Assay [20] can be described thus: resazurin metabolic signal in A549 cells – cell-based, resazurin fluorescence, 24 h, PK04 Diversity Set, profiling panel (AID 1171). Also: test concentration not given here. As to conditions: A549 viability, higher = more signal, called active from +8 up or from −8 down.

Calls of active or inactive are those of the source.

NADPH oxidase 5 (Homo sapiens), sequence (Q96PH1 whole entry, looked up): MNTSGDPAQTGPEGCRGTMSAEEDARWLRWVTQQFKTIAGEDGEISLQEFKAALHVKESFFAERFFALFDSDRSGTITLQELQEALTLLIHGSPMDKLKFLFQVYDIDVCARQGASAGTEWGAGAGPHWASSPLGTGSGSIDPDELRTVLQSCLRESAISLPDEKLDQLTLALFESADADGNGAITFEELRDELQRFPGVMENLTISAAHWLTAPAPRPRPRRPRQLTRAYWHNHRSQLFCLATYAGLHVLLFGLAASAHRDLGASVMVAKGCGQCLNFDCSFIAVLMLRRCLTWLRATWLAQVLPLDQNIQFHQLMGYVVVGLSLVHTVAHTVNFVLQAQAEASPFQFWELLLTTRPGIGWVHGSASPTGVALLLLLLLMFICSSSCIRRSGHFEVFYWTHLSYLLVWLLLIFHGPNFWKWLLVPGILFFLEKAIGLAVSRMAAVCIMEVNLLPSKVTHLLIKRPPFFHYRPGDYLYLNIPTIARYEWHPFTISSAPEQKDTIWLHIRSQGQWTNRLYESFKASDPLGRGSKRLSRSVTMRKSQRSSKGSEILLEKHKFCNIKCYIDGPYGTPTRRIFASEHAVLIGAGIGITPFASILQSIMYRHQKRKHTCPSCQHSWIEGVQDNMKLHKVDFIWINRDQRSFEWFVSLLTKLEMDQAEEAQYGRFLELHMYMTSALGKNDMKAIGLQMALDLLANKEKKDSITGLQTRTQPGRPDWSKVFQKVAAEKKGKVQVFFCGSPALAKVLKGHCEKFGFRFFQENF
NADPH oxidase 4 (Homo sapiens), sequence (Q9NPH5 whole entry, looked up): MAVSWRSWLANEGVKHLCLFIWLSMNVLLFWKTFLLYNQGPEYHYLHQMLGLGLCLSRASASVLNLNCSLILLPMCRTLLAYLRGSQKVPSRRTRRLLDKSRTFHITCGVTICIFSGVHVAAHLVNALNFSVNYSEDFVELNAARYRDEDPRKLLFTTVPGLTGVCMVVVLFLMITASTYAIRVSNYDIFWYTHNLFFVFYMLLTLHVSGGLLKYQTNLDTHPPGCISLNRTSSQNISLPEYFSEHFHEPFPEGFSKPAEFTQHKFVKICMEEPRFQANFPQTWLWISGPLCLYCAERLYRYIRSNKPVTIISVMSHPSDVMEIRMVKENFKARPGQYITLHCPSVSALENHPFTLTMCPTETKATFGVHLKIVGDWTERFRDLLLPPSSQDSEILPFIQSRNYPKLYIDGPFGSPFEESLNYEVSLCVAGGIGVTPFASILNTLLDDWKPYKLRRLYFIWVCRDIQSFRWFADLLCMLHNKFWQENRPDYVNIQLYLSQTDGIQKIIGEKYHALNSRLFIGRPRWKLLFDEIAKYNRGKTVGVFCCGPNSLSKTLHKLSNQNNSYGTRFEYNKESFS

Consider `CC(C)c1ccc(NN2C(C(O)C(C)C)C=CC3C(=O)N(c4ccccc4)C(=O)C32)cc1` (stereo not given), for which the z-score in assay [1] was -0.671 (inactive); in assay [3], 1.37 (inactive); in assay [4] it was 0.83 (inactive); in assay [5], 0.42 (inactive); in assay [6], 1.37 (inactive); in assay [7], -0.452. Moreover, the z-score in assay [8] was -0.862 (inactive); in assay [9], -4.22 (inactive); in assay [10], -4.95; in [11] it was -0.149; in assay [12], -0.0009; in assay [13], -0.463. In addition, the z-score in [14] was -0.871; in assay [15], -0.542; in assay [16], -0.419; in [17], -1.52 (inactive); in assay [18] it was -0.692; in assay [19], 0.54. Besides, the z-score in assay [20] was -1.28 (inactive). The composite z-score in assay [2] was 0.996.

In the case of `CCCCC=C[C@@H](NC(=O)c1ccc(C(F)(F)F)cc1)c1ccccc1`, the z-score in assay [1] is -1.96 (inactive); in [3] it was 5.47 (inactive); in [4], 0.895 (inactive); in assay [5] it was -0.427 (inactive); in assay [6] it was 0.373 (inactive); in assay [7], -0.0311. The z-score is -1.51 (inactive) in assay [8]; -1.37 (inactive) in assay [9]; 1.1 in assay [10]; -1.13 in assay [11]; -1.28 in assay [12]; -0.63 in assay [13]. Moreover, the z-score in [14] is -0.978; in [15], -2.53; in [16], -1.65; in [17], -1.12 (inactive); in assay [18], -0.169; in [19], -1.27. Also, the z-score in [20] is 2.14 (inactive). In addition, the composite z-score in [2] is -0.112.

Turning to `Cc1ccc(S[C@]2(C(=O)NCCN3CCOCC3)CC(=O)N(C3CCCCC3)[C@@H]2c2ccc(CO)cc2I)cc1`, the z-score in [1] was 0.465 (inactive); in assay [3], 6.63 (inactive); in assay [4], 0.86 (inactive); in assay [5], 1.68 (inactive); in [6], 0.622 (inactive); in assay [7], -0.439. Also, the z-score was 0.832 (inactive) in assay [8]; 0.11 (inactive) in assay [9]; 2.6 in assay [10]; 0.312 in assay [11]; 0.0138 in assay [12]; 0.293 in [13]. For the same compound, the z-score in assay [14] is -2.42; in [15], -2.46; in assay [16] it was 2.54; in [17], 0.11 (inactive); in assay [18] it was -0.457; in assay [19] it was -1.53. In addition, the z-score in [20] is 2.04 (inactive). This compound yielded a composite z-score in assay [2] of -0.174.

As to `CC(C)N1CC=CC23O[C@@H]4C=CCCOC(=O)C4[C@H]2C(=O)N(CCCCCO)[C@@H]3C1=O` (stereo not given in full), the z-score in assay [1] was 0.952 (inactive); in assay [3] it was 1.42 (inactive); in assay [4], 0.261 (inactive); in [5], 2.21 (inactive); in [6], 0.455 (inactive); in [7], 1.35. Further, the z-score was 1.42 (inactive) in [8]; 0.356 (inactive) in assay [9]; 1.48 in assay [10]; -0.211 in assay [11]; -0.288 in assay [12]; 1.28 in [13]. Further, the z-score in assay [14] was 1.57; in assay [15] it was 1.7; in assay [16], 0.77; in assay [17], 1.19 (inactive); in assay [18] it was 0.0326; in assay [19] it was -1.08. In assay [20], the z-score is 0.846 (inactive). For the same compound, the composite z-score in assay [2] is -0.0186.

With `[N-]=[N+]=NCc1ccccc1C[C@@]1(C(=O)O)N=C(c2ccc(OCCCO)cc2)O[C@@H]1c1ccccc1CN=[N+]=[N-]`, the z-score in assay [1] was 0.583 (inactive); in assay [3], 22.1 (active); in assay [4] it was 4.92 (inactive); in assay [5], -0.995 (inactive); in [6], -0.336 (inactive); in assay [7], 1.03. Further, the z-score in assay [8] was 0.887 (inactive); in assay [9], 1.54 (inactive); in [10], 2.03; in assay [11], 0.737; in assay [12], 0.2; in assay [13] it was 0.0664. In addition, the z-score in assay [14] is -0.274; in assay [15], -2.21; in assay [16] it was -0.168; in assay [17], -0.186 (inactive); in assay [18] it was -0.477; in assay [19], -0.824. For the same compound, the z-score in assay [20] was 0.855 (inactive). The composite z-score in assay [2] turned out to be 0.313.

Take `CN1C(=O)[C@]2(CCC(=O)OC(C)(C)C)N=C(c3ccc(OCCCO)cc3)O[C@@H]2c2ccccc21`: the z-score in [1] is 0.504 (inactive); in assay [3], 33.2 (active); in assay [4] it was 29.3 (active); in assay [5], 2.63 (inactive); in [6], 2.68 (inactive); in [7], -0.0426. Moreover, the z-score was -2.09 (inactive) in assay [8]; -0.534 (inactive) in assay [9]; -1.44 in assay [10]; -0.024 in assay [11]; 0.834 in assay [12]; -0.54 in assay [13]. Further, the z-score is -0.964 in assay [14]; -3.26 in assay [15]; 1.29 in [16]; 1.41 (inactive) in assay [17]; -0.931 in [18]; 0.129 in assay [19]. The z-score in assay [20] is -0.877 (inactive). Moreover, in assay [2], the composite z-score worked out at 0.448.

Consider `O=C1c2ccccc2[C@@]2(Cc3ccccc3N(Cc3ccccc3)C2=O)[C@H](c2ccc(CO)cc2)N1Cc1ccccc1`, for which the z-score in assay [1] is -0.757 (inactive); in [3] it was -0.0384 (inactive); in [4] it was 0.0732 (inactive); in assay [5], 0.0046 (inactive); in [6] it was -0.11 (inactive); in [7], 0.244. The z-score in assay [8] is 0.0584 (inactive); in [9], 0.572 (inactive); in assay [10], -0.107; in [11] it was -0.574; in [12] it was -0.269; in assay [13], -0.643. Further, the z-score was 0.0744 in [14]; -0.851 in assay [15]; -0.0723 in [16]; -0.271 (inactive) in assay [17]; 0.167 in assay [18]; -0.353 in [19]. In assay [20], the z-score was -0.381 (inactive). This compound also had a composite z-score in assay [2] of -0.147.

Consider `O=C1O[C@@H](c2ccccc2)[C@@H](c2ccccc2)N2[C@@H](c3ccc(OCCO)cc3)[C@]3(C(=O)Nc4ccc(C#CCCO)cc43)[C@@H](C(=O)Nc3nc4ccccc4s3)[C@H]12`, for which the z-score in [1] was 2.3 (inactive); in [3], 1.01 (inactive); in [4] it was -0.0042 (inactive); in assay [5], -1.53 (inactive); in assay [6], -1.15 (inactive); in assay [7], 0.922. Besides, the z-score in [8] is 0.762 (inactive); in [9] it was 0.868 (inactive); in [10], 1.52; in [11], 0.0652; in assay [12], 0.794; in [13] it was -0.354. For the same compound, the z-score is -0.267 in assay [14]; -0.0767 in assay [15]; -3.09 in assay [16]; 1.57 (inactive) in [17]; -1.06 in assay [18]; -1.49 in assay [19]. For the same compound, the z-score in assay [20] is 1.58 (inactive). Moreover, the composite z-score in assay [2] amounted to 0.573.

For `NC(=O)[C@@]1(CCS(=O)(=O)c2ccccc2)COC(c2ccc(OCCCO)cc2)=N1`, the z-score was 1.05 (inactive) in [1]; 22.1 (active) in assay [3]; 4.56 (inactive) in assay [4]; 0.815 (inactive) in [5]; 0.939 (inactive) in assay [6]; -0.192 in [7]. Further, the z-score was -2.33 (inactive) in [8]; -0.383 (inactive) in [9]; -0.124 in [10]; -0.339 in assay [11]; -0.519 in assay [12]; 0.344 in assay [13]. Besides, the z-score is -0.0256 in assay [14]; 0.458 in assay [15]; -0.522 in assay [16]; -0.762 (inactive) in assay [17]; -0.436 in [18]; -0.942 in assay [19]. Besides, in assay [20], the z-score is -0.721 (inactive). The compound also showed a composite z-score in [2] of 0.281.

The values above are taken from PubChem BioAssay.
